# Assay outcomes: PubChem BioAssay, National Center for Advancing Translational Sciences (NCATS)
# 15-hLO-2 inh = inhibitors of human 15-lipoxygenase 2 (ALOX15B) | O15296 | hit rate 0.56% among 110,000 | purified 15hLO-2, xylenol orange hydroperoxide absorbance | AID 881 | Potency, µM (top dose mostly 57.1 µM), inactives show at the top dose activity change, negative = inhibition, usual class: inhibitors; further: potency means the concentration at half of the fitted maximal effect; nearly all actives have a fitted effect of over 60% in size
# Target sequence (O15296 whole entry, looked up): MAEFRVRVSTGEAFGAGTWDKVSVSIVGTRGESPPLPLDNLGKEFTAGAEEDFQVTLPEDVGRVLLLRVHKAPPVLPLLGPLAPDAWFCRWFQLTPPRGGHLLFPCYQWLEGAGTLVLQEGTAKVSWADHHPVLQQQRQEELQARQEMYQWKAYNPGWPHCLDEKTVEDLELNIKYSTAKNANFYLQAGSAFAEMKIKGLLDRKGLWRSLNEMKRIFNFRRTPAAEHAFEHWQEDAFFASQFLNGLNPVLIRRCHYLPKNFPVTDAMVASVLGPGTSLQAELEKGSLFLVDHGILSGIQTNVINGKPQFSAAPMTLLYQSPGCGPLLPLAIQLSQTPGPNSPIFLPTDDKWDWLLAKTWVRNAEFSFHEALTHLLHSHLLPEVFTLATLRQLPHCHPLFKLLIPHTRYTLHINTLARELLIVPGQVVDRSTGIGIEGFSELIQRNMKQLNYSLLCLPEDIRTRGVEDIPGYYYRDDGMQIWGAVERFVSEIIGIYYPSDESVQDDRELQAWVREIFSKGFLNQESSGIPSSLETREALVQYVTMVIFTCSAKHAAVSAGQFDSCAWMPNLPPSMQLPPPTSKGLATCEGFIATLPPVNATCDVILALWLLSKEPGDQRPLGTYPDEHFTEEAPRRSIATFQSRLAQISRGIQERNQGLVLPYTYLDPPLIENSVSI
#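 Read-out: hydroperoxide product oxidises ferrous iron, measured as xylenol orange complex via the 573-to-405 nm absorbance ratio after 30 min. Reaction: 50 nM enzyme, 15 min compound preincubation, 45 uM arachidonic acid, 90 min RT, Hepes pH 7.5 with Triton X-100.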
# 12-hLO inh = blocks human 12-lipoxygenase activity. P18054. purified 12-hLO, xylenol orange hydroperoxide absorbance. Potency, µM (top dose mostly 57.1 µM), for the others: at the highest dose activity change, negative = inhibition, usual class: inhibitors. hit rate 0.12% among 150,000; further: potency means the concentration at half of the fitted maximal effect; nearly all actives have a fitted effect of over 55% in size
#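 Xylenol orange chromogenic assay: hydroperoxide from 12hLO oxidises Fe(II), giving red-shifted Fe(III)-XO absorbance. Conditions: 150 nM enzyme, 40 uM arachidonic acid, 25 mM Hepes pH 7.0, 0.01% Triton X-100, 30 min, room temperature.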
# PNC inhibitor = inhibitors of perinucleolar compartment assembly; PC3M PTB-GFP, PNC prevalence imaging, 16 h; hits give low values; activity change (PNC), negative = inhibition, % at 10 µM; hit rate 3.1% among 140,000;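 active means readout at or below -70, meaning at least 70% loss of cells showing the perinucleolar compartment, a nuclear body marking cancer cells; inconclusive means readout between -30 and a set limit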;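 further: plate controls were DMSO wells for no effect and camptothecin positive control wells for full effect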
#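 PC3M cells stably expressing PTB-GFP, 750–1000 cells/well, treated 16 h at 37 °C with compound (23 nl of library stock), in duplicate. After paraformaldehyde fixation and Hoechst stain, imaged at 20x; PNC prevalence scored by image analysis.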
# The depositor's hits bear a star; ? = inconclusive; . = no result shown; [ ] = another dose, or the depositor's remark. Sampled rows, rich in hits. Any-hit rate of the full collection: about 3.1%. Unless noted, the call rests on the fitted dose curve; in most records, active means well fitted curve in the direction sought with a large enough effect; inconclusive means small, poorly fitted or top-dose-only effect, or another doubt; inactive means no such curve, though single readings can be large; an effect the other way counts as inactive or inconclusive. Unless noted, on the % scale 0 is the no-effect control and ±100 the full control effect.
SMILES,15-hLO-2 inh,12-hLO inh,PNC inhibitor
COC(=O)c1sc(N2C(=O)C(=O)/C(=C(/O)c3ccccc3)C2c2ccco2)nc1C (centres undefined),.,16.0%,-83.9*
CCN(CC)C(=O)CSc1nc2ccc(NC(=O)CSc3nccn3C)cc2s1,.,-4.7%,?
COc1ccc(NC(=O)N2CC[C@@]3(CCCN(C(=O)c4cnccn4)C3)C2)cc1,7.0%,8.2%,.
c1ccc(C[C@@H](Nc2cccnc2)c2ccccc2)cc1,20.6%[11.4 µM],-2.0%[11.4 µM],.
O[C@@H]1[C@@H](OCc2ccccc2)OC[C@H](O)[C@@H]1O,-5.7%[11.4 µM],2.5%[11.4 µM],.
COc1cc2c(cc1O)C(Cc1ccc(O)cc1)[N+](C)(C)CC2 (centres undefined),3.4%,-0.1%,.
Cc1nc(N2C(=O)C(=O)/C(=C(/O)c3ccccc3)C2c2ccco2)sc1C (centres undefined),-22.7%,9.1%,16.1
COc1ccc(N(C)C2=NS(=O)(=O)c3ccccc32)cc1,0.0%,-1.2%,-101.2*
Cc1ccc(NC(=O)CSc2nc(N)c3c4c(sc3n2)CSC(C)(C)C4)cc1,.,-22.4%,-92.6*
O=C1CC(=O)N(c2ccccc2)N1c1ccccc1,.,-11.2%,?
Cc1cc2c(cc1Cl)C(c1ccc3c(c1)OCO3)CC(=O)O2 (centres undefined),-8.6%[0.0915 µM],2.1%[0.00818 µM],.
O=C(c1csnn1)N1CCC2(CCCN(c3ccccc3)C2)CC1,-8.0%,-3.5%,.
Cc1ccc(NC(=O)CNC(=O)c2cccs2)cc1S(=O)(=O)Nc1ccc(Cl)cc1,.,-12.5%,-112.8*
O=c1c(-c2cc(F)cc(F)c2)nc2cnc(N3CCOCC3)nc2n1Cc1ccc(F)cc1,-5.7%,.,.
CCOc1cccc(-c2cc(C(=O)N/N=C/c3cccc(OC)c3O)[nH]n2)c1,.,-12.9%,.
CC[C@@H]1CC(=O)N(SC[C@H](N)C(=O)O)C1=O,1.6%[11.4 µM],-1.0%[11.4 µM],.
CCCOc1ccc(NC(=O)CC2C(=O)N(C)C(=S)N2Cc2cccs2)cc1 (centres undefined),.,4.0%,-118.9*
O=C(O)CCN1C(=O)C(=C2CCCCCC2)SC1=S,-9.7%,1.2%,?
Nc1nc(CSCc2ccccc2)nc(N2CCOCC2)n1,-8.9%,-5.2%,-106.5*
O=C(Nc1ccccc1C(F)(F)F)C1CC(=O)N(c2ccccc2F)C1 (centres undefined),5.4%,1.4%,-80.8*
COc1ccc(-n2c(SCC(=O)NCc3ccco3)nc3c([nH]c4ccccc43)c2=O)cc1,-8.4%,4.2%,-108.4*
CCCCC(=O)NCCc1cc2ccc(OC)cc2[nH]c1=O,.,1.3%,-100.0*
COC(=O)c1c[nH]n2c(=O)cc(C)nc12,9.5%,-0.4%,-2.5
C=C(C)[C@]12C[C@@H](C)[C@@]34OC(Cc5ccccc5)(O[C@@H]1[C@@H]3C=C(COC(=O)Cc1cc(OC)c(O)cc1I)C[C@]1(O)C(=O)C(C)=C[C@@H]41)O2,4.0%[0.0915 µM],0.4%[0.00818 µM],.
C=CC(C)n1c(Br)nc2c1c(=O)[nH]c(=O)n2C (centres undefined),-2.2%,-1.5%,10.5
SMILES,15-hLO-2 inh,12-hLO inh,PNC inhibitor
CCC(C)NC(=O)c1ccccc1NC(=O)c1ccc(CSc2ccccc2)cc1 (centres undefined),.,-3.5%,-0.1
Cc1ccc(NC(=O)CSc2nc3ccccc3c3nc4ccccc4n23)cc1,?,-3.0%,-107.5*
CCN1C(=O)C(O)(CC(=O)c2ccc(-n3cccc3)cc2)c2ccccc21 (centres undefined),.,0.5%,-100.0*
CCC(=O)Nc1ccc(S(=O)(=O)N2CCOCC2)cc1,0.2%,3.4%,-80.4*
O=C1NCCN1C(=O)N(c1ccccc1)c1ccccc1,11.0%,0.5%,-124.4*
COCC(=O)O,1.6%,4.6%,.
CC(=O)N1CCC2(CC1)CCN(c1ccc(-c3ccccc3)cc1)CC2,0.2%,?,.
N#C[C@@H]1[C@@H]2C(=O)N(c3ccc4c(c3)OCCO4)C(=O)[C@@H]2C2c3ccccc3C=CN21 (some centres undefined),.,-0.1%,-100.0*
CCn1ncc(Cl)c1C(=O)Nc1ccncc1,2.3%,0.4%,-114.2*
COc1ccccc1-c1cncnc1NCCN1CCOCC1,8.2%,0.5%,.
Cn1c(=O)c(-c2cc(F)cc(F)c2)nc2cnc(Oc3ccccc3)nc21,4.1%,-3.5%,.
O=C(Nc1ccc(S(=O)(=O)N2CCCCCC2)cc1)c1ccc(Br)o1,-4.2%,-3.9%,-1.8
O=C1NC(=O)C(c2cn(-c3ccccc3)nc2-c2ccc(F)cc2)N1 (centres undefined),1.5%,-0.8%,-14.5
CC1CCN(c2ccc([N+](=O)[O-])cc2C(=O)O)CC1,.,-4.8%,26.4
C=C[C@](C)(O)CCC1C(=C)CC(O)C2C(C)(C)CCCC12C (some centres undefined),-20.3%,-7.6%,.
Cc1cc(NCc2ccco2)n2ncnc2n1,.,2.5%,-119.3*
COc1ccc(C)cc1NS(=O)(=O)c1ccc(NC(=O)CN(c2cc([N+](=O)[O-])ccc2C)S(C)(=O)=O)cc1,.,-3.6%,?
C=CCc1c(OC(C)=O)c2ccccc2n(C)c1=O,.,3.4%,-106.2*
CCCn1c(SCC(=O)Nc2sc(C)c(C)c2C#N)nnc1C(C)C,-4.8%,1.0%,?
O=C(N/N=C/c1ccccn1)c1ccccc1,.,4.4%,43.6
CNC/C(Cl)=N/S(=O)(=O)c1ccc(C)cc1,-7.6%[11.4 µM],2.9%[11.4 µM],.
O=C(NC(Cc1c[nH]c2ccccc12)C(=O)Nc1ccc(OC(F)(F)F)cc1)c1cccs1 (centres undefined),.,-0.3%,-113.0*
COc1cccc(C(=O)COc2ccc3c(C)c(Cc4ccccc4)c(=O)oc3c2C)c1,.,-1.8%,-100.5*
O=C(Nc1cccc(NC(=O)C2CC3CCCC(C2)C3=O)n1)C1CC2CCCC(C1)C2=O (centres undefined),-2.0%,-0.9%,?
COC(=O)c1cc(CNC(=O)c2cccc(Cl)c2Cl)ccc1OC,.,-2.4%,-2.6
SMILES,15-hLO-2 inh,12-hLO inh,PNC inhibitor
CCC(C)(C)NC(=O)C(c1ccc(C)cc1)N(Cc1ccco1)C(=O)Cn1nnc2ccccc21 (centres undefined),.,5.8%,-100.0*
O=C(CC(SCc1ccco1)c1ccc(O)cc1)c1cccs1 (centres undefined),-15.4%,-24.5%,48.8
O=C(O)c1c(Cl)cccc1Cl,-7.8%,3.2%,.
Cc1c2oc3c(C)ccc(C(=O)N[C@@H]4C(=O)N[C@@H](C(C)C)C(=O)N5CCC[C@@H]5C(=O)N(C)CC(=O)N(C)[C@@H](C(C)C)C(=O)O[C@H]4C)c3nc-2c(C(=O)N[C@@H]2C(=O)N[C@@H](C(C)C)C(=O)N3CCC[C@@H]3C(=O)N(C)CC(=O)N(C)[C@@H](C(C)C)C(=O)O[C@H]2C)c(N)c1=O,5.9%,1.0%,.
COC(=O)[C@@]1(Cc2ccccc2)[C@H]2c3cc(C(=O)N4CCCC4)n(Cc4cccc5ccccc45)c3C[C@H]2CN1C(=O)c1ccccc1,0.4%,-2.7%,.
CN(C)C1CCN(C(=O)c2ccc(-n3c(=O)c(=O)[nH]c4ccccc43)cc2)C1 (centres undefined),.,-1.9%,.
COC(=O)[C@@]1(Cc2ccc(OC)cc2)[C@H]2c3cc(C(=O)N(C)C)n(Cc4ccc(Cl)c(C(F)(F)F)c4)c3C[C@H]2CN1C(=O)c1ccccc1,10.6%,-12.1%,.
Nc1nc2c(C(=O)NCc3cccs3)nnn2c2cccc(Cl)c12,-0.7%[11.4 µM],5.8%[11.4 µM],.
Cc1cc(C)nc(NS(=O)(=O)c2ccc(NS(=O)(=O)c3ccccc3)cc2)n1,-6.1%,3.2%,-13.5
CC1(C)C(=O)C(c2ccccc2)=C2CN3C(=O)N(CCc4ccccc4)C(=O)C3(Cc3ccccc3)C=C21 (centres undefined),-2.4%,0.2%,.
Cc1ccc(C(=O)c2cc([N+](=O)[O-])ccc2N2CC(C)OC(C)C2)cc1 (centres undefined),.,-1.1%,-17.8
CC1CCN(c2ccccc2NC(=S)NC(=O)c2ccc(-c3cccc([N+](=O)[O-])c3)o2)CC1,15.8µM*,-5.8%,?
COc1ccc(C(=O)NC(C(=O)NCc2ccccn2)C(C)C)cc1 (centres undefined),12.8%,-7.0%,13.1
COc1ccc(-c2nc3c(c4c2C[C@H](c2ccccc2)OC4)CN(S(=O)(=O)c2ccc(C)cc2)CC3)c(C)c1,.,1.6%[11.4 µM],.
